Consider nine compounds from PubChem BioAssay (EPA / NIEHS).

Test [1] has as its target Paired box protein Pax-6 (Homo sapiens) (UniProt P26367). As to the kind of experiment: ATG_Pax6_CIS: Attagene CIS-FACTORIAL HepG2 Assay for human Paired Box 6 (PAX6) (AID 2282956). The settings on record: HepG2 CIS-FACTORIAL PAX6 reporter transcription, RNA readout; actives raise or lower the signal. The gist of the method: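 Values derive from bidirectional curve fitting of reporter mRNA signal relative to DMSO. HepG2 cells bearing transfected cis-regulated MRTUs were exposed for 24 h; transcripts were read by RT-PCR and capillary electrophoresis.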

The nature of test [2]: ATG_PXRE_CIS: Attagene CIS-FACTORIAL HepG2 Assay for human Pregnane X Receptor Element (PXRE) (AID 2282957). The settings on record: HepG2 Attagene CIS-FACTORIAL PXRE reporter, mRNA; actives raise or lower the signal. The gist of the method: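 After a 24 h chemical incubation, total RNA from transfected HepG2 cells was reverse-transcribed and reporter cDNA amplified, FAM-labeled, HpaI-digested and sized by capillary electrophoresis. DMSO served as baseline for bidirectional curve fitting.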

Test [3] in a line: ATG_PPRE_CIS: Attagene CIS-FACTORIAL HepG2 Assay for human Peroxisome Proliferator-activated Response Element (PPRE) (AID 2282958). The settings on record: HepG2 PPRE cis-element reporter, Attagene transcription factor profiling; actives raise or lower the signal. The gist of the method:
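Read-out: fluorescent reporter mRNA fragments resolved by capillary electrophoresis after RT-PCR. HepG2 cells carried transiently transfected PPRE-driven cis reporter constructs and were dosed for 24 h; gain or loss of signal fitted relative to DMSO.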

Test [4] can be described thus: ATG_RORE_CIS: Attagene CIS-FACTORIAL HepG2 Assay for human RAR-related Orphan Receptor Element (RORE) (AID 2282959). The settings on record: HepG2 Attagene cis-factorial RORE reporter, mRNA; actives raise or lower the signal. The gist of the method: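 Readout: fluorescent reporter mRNA by RT-PCR plus capillary electrophoresis, 24 h after dosing transfected HepG2 cells. Endogenous transcription factor activity on a cis promoter element is measured. Gain or loss of signal fitted against DMSO.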

The target in test [5] is Transcription factor Sp1 (Homo sapiens) (UniProt P08047). Briefly: ATG_Sp1_CIS: Attagene CIS-FACTORIAL HepG2 Assay for human Specificity Protein 1 (Sp1) (AID 2282961). The settings on record: HepG2 Sp1 cis-reporter transcription, actives raise or lower the signal. A digest of the protocol: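 Read-out: fluorescence of 6-FAM-labeled, HpaI-digested RT-PCR products separated by capillary electrophoresis. HepG2 cells carried transfected cis-element reporter units and were exposed to chemicals for 24 h; gain or loss of signal fitted relative to DMSO.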

The target of test [6] is Signal transducer and activator of transcription 3 (Homo sapiens) (UniProt P40763). As to the kind of experiment: ATG_STAT3_CIS: Attagene CIS-FACTORIAL HepG2 Assay for human Signal Transducer and Activator of Transcription 3 (STAT3) (AID 2282963). The note with it: HepG2, Attagene cis-factorial STAT3 reporter transcription; actives raise or lower the signal. A digest of the protocol:
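HepG2, MRTU-transfected, 24 h dosing. RNA → RT → PCR → FAM label → HpaI → CE. Bidirectional fit vs DMSO.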

Test [7] is described as follows: ATG_TA_CIS: Attagene CIS-FACTORIAL HepG2 Assay for human TA Basal Promoter (AID 2282964). The note with it: HepG2 Attagene CIS-factorial TA basal promoter reporter; actives raise or lower the signal. A digest of the protocol:
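Steps: transfect HepG2 with MRTUs; dose 24 h; isolate RNA, DNase-treat, reverse-transcribe; PCR and FAM-label reporter cDNA; digest with HpaI 2h at 37 C; run capillary electrophoresis. Activity fitted both directions against DMSO.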

Test [8] in a line: ATG_TCF_b_cat_CIS: Attagene CIS-FACTORIAL HepG2 Assay for human T-Cell-Factor with beta-catenin (TCF/b-cat) (AID 2282965). The settings on record: HepG2 TCF/beta-catenin cis-reporter transcription, actives raise or lower the signal. A digest of the protocol: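 Using capillary electrophoresis as the read-out, labelled reporter cDNA fragments from transiently transfected HepG2 were sized and quantified. Exposure lasted 24 hours; activity in either direction was referenced to DMSO.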

Test [9] is described as follows: ATG_TAL_CIS: Attagene CIS-FACTORIAL HepG2 Assay for human TAL Basal Promoter (AID 2282966).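 Note: background control endpoint measuring basal TAL promoter reporter mRNA not a specific factor.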 The note with it: HepG2 Attagene cis-factorial TAL promoter reporter; actives raise or lower the signal. The gist of the method:
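Basal-promoter background-control endpoint from a multiplexed HepG2 reporter panel. Cells were exposed 24 h, then reporter mRNA was read by RT-PCR/CE fluorescence and fitted in both directions relative to DMSO.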

Test [10] is described as follows: ATG_TGFb_CIS: Attagene CIS-FACTORIAL HepG2 Assay for human Transforming Growth Factor (TGF) (AID 2282967). The note with it: HepG2 Attagene CIS TGFb reporter, mRNA transcription; actives raise or lower the signal. A digest of the protocol: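 Cells were dosed for 24 hours, after which total RNA was reverse-transcribed and reporter sequences amplified, labeled and sized by capillary electrophoresis. Activity was fitted in both directions against DMSO.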

The nature of test [11]: ATG_VDRE_CIS: Attagene CIS-FACTORIAL HepG2 Assay for human Vitamin D Receptor Element (VDRE) (AID 2282968). The note with it: HepG2 VDRE cis-reporter transcription, actives raise or lower the signal. The gist of the method: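 Steps: transfect HepG2 with multiple reporter transcription units; dose chemicals 24 h; isolate RNA; RT-PCR; label with 6-FAM primer extension; HpaI digest; capillary electrophoresis. Curves fitted both directions against DMSO.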

For test [12], the target named is Estrogen receptor (Homo sapiens) (UniProt P03372). As to the kind of experiment: ATG_ERa_TRANS: Attagene TRANS-FACTORIAL HepG2 Assay for human Estrogen Receptor alpha (ERa) (AID 2282970; active = hit-call score of the fitted dose curve at least 0.9, where 1 is the maximum). The settings on record: HepG2 Attagene TRANS ERa GAL4 reporter, mRNA. The gist of the method:
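Gal4-fusion ERa transactivation, measured as reporter transcript level in transiently transfected HepG2 cells. Exposure 24 h; RT-PCR plus capillary electrophoresis with fluorescence detection.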

Test [13] in a line: ATG_GAL4_TRANS: Attagene TRANS-FACTORIAL HepG2 Assay for GAL4 (Internal Marker) (AID 2282976; active = hit-call score of the fitted dose curve at least 0.9, where 1 is the maximum). The settings on record: HepG2 Attagene TRANS GAL4 internal marker reporter. A digest of the protocol:
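Background-control readout: GAL4-UAS reporter transcript in transiently transfected HepG2 cells after 24 h compound exposure. Measured by RT-PCR, 6-FAM primer extension, HpaI digest and capillary electrophoresis; gain-of-signal fit versus DMSO.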

In test [14] the target is X-box-binding protein 1 (Homo sapiens) (UniProt P17861). Briefly: ATG_Xbp1_CIS: Attagene CIS-FACTORIAL HepG2 Assay for human X-box Binding Protein 1 (XBP1) (AID 2282972). The settings on record: HepG2 XBP1 cis-element reporter, Attagene multiplex; actives raise or lower the signal. The gist of the method: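 Human hepatoma HepG2, cis-element reporter system, 24 h treatment; mRNA quantified by RT-PCR/CE fluorescence; fit relative to DMSO.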

A short description of test [15]: ATG_SREBP_CIS: Attagene CIS-FACTORIAL HepG2 Assay for human Sterol Regulatory Element Binding (SREBP) (AID 2282962). The note with it: HepG2 Attagene cis-factorial SREBP reporter, mRNA; actives raise or lower the signal. A digest of the protocol:
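Values derive from bidirectional curve fitting with DMSO as baseline. The underlying measurement is reporter mRNA from cis-element-regulated units in transiently transfected HepG2, quantified by RT-PCR and capillary electrophoresis after 24 h exposure.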

A short description of test [16]: ATG_Sox_CIS: Attagene CIS-FACTORIAL HepG2 Assay for human SRY-box transcription factor (SOX) (AID 2282960). The settings on record: HepG2 Attagene cis-factorial SOX reporter, mRNA; actives raise or lower the signal. The gist of the method: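 Read-out: fluorescent RT-PCR products of SOX1-linked reporter transcripts resolved by capillary electrophoresis, fitted bidirectionally against DMSO. Transiently transfected HepG2 cells, 24 h after chemical exposure, endogenous transcription factor activity.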

Test [17] deals with Nuclear receptor subfamily 1 group I member 3 (Homo sapiens) (UniProt Q14994). Briefly: ATG_CAR_TRANS: Attagene TRANS-FACTORIAL HepG2 Assay for human Constitutive Androstane Receptor (CAR) (AID 2282969; active = hit-call score of the fitted dose curve at least 0.9, where 1 is the maximum;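 note: activators raise reporter mRNA above DMSO so AC50 marks induction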). The settings on record: HepG2 Attagene TRANS-FACTORIAL CAR reporter. A digest of the protocol:
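Steps: transient transfection of HepG2 with multiple GAL4-UAS reporter units; 24 h compound incubation; RNA isolation, RT-PCR, 6-FAM primer extension, HpaI digest; capillary electrophoresis. Gain-of-signal relative to DMSO negative control.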

Test [18] in a line: ATG_M_19_TRANS: Attagene TRANS-FACTORIAL HepG2 Assay for M19 Transcription Factor (Internal Marker) (AID 2282974; active = hit-call score of the fitted dose curve at least 0.9, where 1 is the maximum). The settings on record: HepG2 Attagene TRANS-FACTORIAL M19 internal marker reporter. A digest of the protocol: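 24 h chemical exposure of transiently transfected HepG2 (MRTU library). RNA → oligo(dT) RT → PCR → 6-FAM labelling → HpaI cut → CE fluorescence. Positive-direction fit vs DMSO baseline; background internal-marker readout.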

Inconclusive results are not listed. Activity calls are given as the source filed them. Rule for the calls, unless noted: active = hit-call score of the fitted dose curve at least 0.9, where 1 is the maximum; inactive = score below 0.9.

Sequence of Transcription factor Sp1 (Homo sapiens) (P08047 whole entry, looked up): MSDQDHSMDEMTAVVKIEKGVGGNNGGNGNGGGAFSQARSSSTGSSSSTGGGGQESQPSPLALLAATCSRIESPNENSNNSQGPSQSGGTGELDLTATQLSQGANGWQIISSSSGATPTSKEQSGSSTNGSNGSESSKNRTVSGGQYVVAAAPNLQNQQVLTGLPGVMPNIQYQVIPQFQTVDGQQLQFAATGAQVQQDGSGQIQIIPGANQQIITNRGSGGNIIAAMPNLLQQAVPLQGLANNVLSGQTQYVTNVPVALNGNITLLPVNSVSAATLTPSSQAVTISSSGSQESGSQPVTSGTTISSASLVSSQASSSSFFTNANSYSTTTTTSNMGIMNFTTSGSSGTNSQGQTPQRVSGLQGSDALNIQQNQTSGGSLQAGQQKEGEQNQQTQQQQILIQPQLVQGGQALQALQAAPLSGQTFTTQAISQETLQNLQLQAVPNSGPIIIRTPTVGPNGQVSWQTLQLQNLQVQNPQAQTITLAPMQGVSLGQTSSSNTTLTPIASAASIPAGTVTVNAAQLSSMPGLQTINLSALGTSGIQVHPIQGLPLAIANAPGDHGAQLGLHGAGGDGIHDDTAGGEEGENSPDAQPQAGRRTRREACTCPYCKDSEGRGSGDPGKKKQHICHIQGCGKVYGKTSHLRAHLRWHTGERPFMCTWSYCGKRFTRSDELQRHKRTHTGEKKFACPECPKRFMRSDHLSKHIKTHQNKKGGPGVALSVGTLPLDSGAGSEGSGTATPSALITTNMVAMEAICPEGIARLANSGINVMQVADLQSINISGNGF
Sequence of Nuclear receptor subfamily 1 group I member 3 (Homo sapiens) (Q14994 whole entry, looked up, the tested form may be a part): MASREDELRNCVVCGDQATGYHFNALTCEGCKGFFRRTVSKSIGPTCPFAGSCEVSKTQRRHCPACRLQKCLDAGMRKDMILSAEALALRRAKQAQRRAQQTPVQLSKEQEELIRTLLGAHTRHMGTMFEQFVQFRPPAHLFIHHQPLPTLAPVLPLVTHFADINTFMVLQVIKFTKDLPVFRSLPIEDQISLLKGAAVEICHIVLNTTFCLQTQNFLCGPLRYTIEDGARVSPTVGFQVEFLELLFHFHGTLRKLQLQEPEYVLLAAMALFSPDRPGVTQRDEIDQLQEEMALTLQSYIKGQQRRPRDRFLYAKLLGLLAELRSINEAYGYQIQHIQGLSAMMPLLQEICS
Sequence of X-box-binding protein 1 (Homo sapiens) (P17861 whole entry, looked up): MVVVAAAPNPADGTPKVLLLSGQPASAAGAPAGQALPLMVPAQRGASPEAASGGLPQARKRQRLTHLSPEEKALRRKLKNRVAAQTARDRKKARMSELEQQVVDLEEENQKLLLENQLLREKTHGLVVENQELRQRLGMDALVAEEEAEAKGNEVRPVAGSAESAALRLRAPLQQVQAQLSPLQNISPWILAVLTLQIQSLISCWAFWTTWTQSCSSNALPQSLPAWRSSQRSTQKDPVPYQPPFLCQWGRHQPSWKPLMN
Sequence of Signal transducer and activator of transcription 3 (Homo sapiens) (P40763 whole entry, looked up): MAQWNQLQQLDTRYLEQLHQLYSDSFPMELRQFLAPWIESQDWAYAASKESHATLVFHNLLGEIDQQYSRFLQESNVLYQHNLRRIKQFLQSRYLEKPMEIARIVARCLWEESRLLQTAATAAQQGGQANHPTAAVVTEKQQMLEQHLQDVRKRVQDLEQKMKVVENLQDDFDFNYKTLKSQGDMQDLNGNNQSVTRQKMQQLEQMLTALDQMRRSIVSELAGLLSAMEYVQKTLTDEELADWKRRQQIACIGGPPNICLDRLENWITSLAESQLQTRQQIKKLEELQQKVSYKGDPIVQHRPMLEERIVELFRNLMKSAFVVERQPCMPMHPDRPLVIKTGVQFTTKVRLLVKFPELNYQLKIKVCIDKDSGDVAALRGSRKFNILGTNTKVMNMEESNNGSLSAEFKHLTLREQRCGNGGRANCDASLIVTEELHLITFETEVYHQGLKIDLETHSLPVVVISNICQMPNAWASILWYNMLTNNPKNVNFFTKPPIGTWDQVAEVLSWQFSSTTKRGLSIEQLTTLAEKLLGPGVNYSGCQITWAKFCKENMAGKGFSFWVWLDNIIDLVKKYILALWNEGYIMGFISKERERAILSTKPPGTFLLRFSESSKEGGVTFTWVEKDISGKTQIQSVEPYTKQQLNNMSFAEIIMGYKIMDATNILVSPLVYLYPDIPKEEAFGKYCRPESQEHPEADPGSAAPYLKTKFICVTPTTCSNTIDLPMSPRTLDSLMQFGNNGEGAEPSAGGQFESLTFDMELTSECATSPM
Sequence of Paired box protein Pax-6 (Homo sapiens) (P26367 whole entry, looked up): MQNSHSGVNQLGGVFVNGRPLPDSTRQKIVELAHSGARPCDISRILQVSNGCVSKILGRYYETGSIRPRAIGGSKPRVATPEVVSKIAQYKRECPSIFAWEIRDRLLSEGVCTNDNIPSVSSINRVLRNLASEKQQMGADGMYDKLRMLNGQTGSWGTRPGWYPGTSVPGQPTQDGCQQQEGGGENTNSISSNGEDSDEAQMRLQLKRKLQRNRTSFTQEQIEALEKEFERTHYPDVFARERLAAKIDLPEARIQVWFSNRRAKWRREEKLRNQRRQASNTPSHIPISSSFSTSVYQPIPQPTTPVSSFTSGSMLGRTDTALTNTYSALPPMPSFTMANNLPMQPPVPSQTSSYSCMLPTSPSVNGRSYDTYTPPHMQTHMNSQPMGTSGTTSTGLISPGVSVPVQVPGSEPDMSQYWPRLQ
Sequence of Estrogen receptor (Homo sapiens) (P03372 whole entry, looked up, the tested form may be a part): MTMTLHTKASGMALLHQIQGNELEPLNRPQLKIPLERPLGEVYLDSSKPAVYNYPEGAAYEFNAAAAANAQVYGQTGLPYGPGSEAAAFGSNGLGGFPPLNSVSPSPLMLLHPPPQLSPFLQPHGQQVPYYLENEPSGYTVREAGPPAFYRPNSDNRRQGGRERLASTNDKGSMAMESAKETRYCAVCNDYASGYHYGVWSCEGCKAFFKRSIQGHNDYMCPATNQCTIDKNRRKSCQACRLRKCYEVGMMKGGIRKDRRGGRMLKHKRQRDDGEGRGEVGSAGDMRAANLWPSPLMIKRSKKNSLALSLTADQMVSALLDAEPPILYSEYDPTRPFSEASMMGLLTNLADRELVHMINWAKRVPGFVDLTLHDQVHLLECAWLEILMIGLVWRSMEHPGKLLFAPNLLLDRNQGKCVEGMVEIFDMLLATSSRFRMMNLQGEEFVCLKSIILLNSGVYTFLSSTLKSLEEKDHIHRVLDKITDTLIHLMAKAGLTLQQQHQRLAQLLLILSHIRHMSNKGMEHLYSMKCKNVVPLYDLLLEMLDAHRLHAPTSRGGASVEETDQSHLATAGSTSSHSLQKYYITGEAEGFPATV

With `O=Cc1ccc(F)cc1`, the call in test [1], in [2], in test [3], in [4], in test [5] and in test [6] was inactive. Further, the outcome in test [7], in test [8], in test [9], in [10], in test [11] and in test [12] was inactive. The outcome in test [13] was inactive.

In general, AC50 refers to the concentration giving half of the maximal activity seen. As to `CCCCCCCCCC=O`, the outcome in test [1], in test [2], in test [4], in [5], in [6] and in test [8] was inactive. In addition, the outcome in test [9], in test [10], in [11], in [12] and in [14] was inactive. The AC50 in [3] was 46.1 µM (active).

`CCCCC[Si](OCC)(OCC)OCC`: the compound was called inactive in test [1], in test [3], in [4], in test [5], in test [15] and in [6]. Further, the compound was classed as inactive in test [7], in test [8], in test [9], in test [10], in [14] and in test [13]. Also, in test [2], the AC50 was 7.23 µM (active).

On to `CC[Si](OC(C)=O)(OC(C)=O)OC(C)=O`, for which the compound was called inactive in [1], in test [3], in [4], in [5], in [15] and in test [6]. For the same compound, the compound was classed as inactive in test [8], in test [9], in test [10] and in test [14]. Further, the figures for the AC50 in test [2] and in test [11] were 6.28 µM (active) and 33.8 µM (active), respectively.

Take `O=C[C@@H](O)[C@H](O)[C@H](O)CO`: the call in [1], in test [2], in test [3], in test [4], in [16] and in test [15] was inactive. In addition, the result in [6], in [7], in [8], in [9], in test [10] and in test [17] was inactive. Besides, the compound was classed as inactive in [13].

Take `CNC(=O)Oc1ccc2c(c1)[C@]1(C)CCN(C)[C@@H]1N2C`: the result in test [1], in test [3], in [4], in test [5], in test [15] and in test [6] was inactive. The compound was called inactive in test [7], in [8], in test [9], in [10], in test [17] and in test [14]. The result in test [18] was inactive. The half-maximal activity concentration (AC50) in test [2] is 38 µM (active).

On to `CCOc1ccccc1OCC`, for which the compound was classed as inactive in test [1], in test [3], in [4], in [16], in test [15] and in test [6]. For the same compound, the call in [7], in [8], in [9], in test [10] and in test [14] was inactive. The AC50 in test [2] is 24.9 µM (active).

As for `Cc1ccc2sc3cccc(C)c3c2c1`, the compound was classed as inactive in [1], in test [2], in test [3], in test [4], in test [5] and in [15]. The outcome in test [6], in test [8], in [9], in test [10], in test [17] and in test [12] was inactive. Further, the compound was called inactive in [14].

Take `COc1nc(C)nc(N)n1`: the call in test [1], in test [2], in test [3], in [4], in test [5] and in test [15] was inactive. Also, the outcome in test [6], in test [7], in [8], in test [9], in test [10] and in test [11] was inactive.
